Reference: PubChem BioAssay (EPA / NIEHS)
The source made the active and inactive calls. Rule for the calls: active = hit-call score of the fitted dose curve at least 0.9, where 1 is the maximum; inactive = score below 0.9.

Experiment: ATG_PPRE_CIS: Attagene CIS-FACTORIAL HepG2 Assay for human Peroxisome Proliferator-activated Response Element (PPRE) (AID 2282958)
Details: HepG2 PPRE cis-element reporter, Attagene transcription factor profiling; actives raise or lower the signal
Experimental: ATG_CIS is a cell-based, multiplexed-readout assay that uses HepG2, a human liver cell line, with measurements taken at 24 hours after chemical dosing in a 24-well plate.ATG_PPRE_CIS is one of 52 assay component(s) measured or calculated from the ATG_CIS assay. It is designed to make measurements of mRNA induction, a form of inducible reporter, as detected with fluorescence intensity signals by Reverse transcription polymerase chain reaction (RT-PCR) and Capillary electrophoresis technology.Data from the assay component ATG_PPRE_CIS was analyzed into 1 assay endpoint. This assay endpoint, ATG_PPRE_CIS, was analyzed with bidirectional fitting relative to DMSO as the negative control and baseline of activity. Using a type of inducible reporter, measures of mRNA for gain or loss-of-signal activity can be used to understand the reporter gene at the transcription factor-level as they relate to the gene PPARA and PPARD and PPARG. Furthermore, this assay endpoint can be referred to as a primary readout, because this assay has produced multiple assay endpoints where this one serves a reporter gene function. To generalize the intended target to other relatable targets, this assay endpoint is annotated to the nuclear receptor intended target family, where the subfamily is non-steroidal.
Human liver HepG2 cells are transiently transfected with multiple reporter transcription units (MRTUs) in 6-well plates using FuGene 6 reagent (Roche; 3 ml FuGene/1 mg DNA). The MRTU constructs are regulated by a cis-regulating element (promoter). […] A major difference between the CIS and TRANS system is that in CIS activities of endogenous TFs are measured, whereas the TRANS assay evaluates changes in activities of exogenous, chimeric NR-Gal4 proteins. […] At the end of 24 hour incubation, total RNA was isolated using TriZol reagent (Invitrogen). The isolated RNA is then reverse-transcribed using oligo(dT) primer and Mo-MLV reverse transcriptase (Invitrogen) with DNAse I (Ambion) treatment for 30 min. The one-tenth of the produced cDNA was amplified by PCR using Taq DNA polymerase (Invitrogen) and two reporter sequence-specific primers. The PCR products were fluorescently labeled by primer extension with 6-arboxyfluorescein (6-FAM) 5'-labeled reporter sequence-specific primer (2 min at 95 C, 20 s at 68 C and 10 min at 72 C) and these products were digested with 5U of HpaI (New England Biolabs) for 2h at 37 C. The fragments were purified using Qiaquick PCR columns (Qiagen), analyzed on an ABI 3130xL genetic analyzer (Applied Biosystems) with peak positions identified by using a set of X-rhodamine (ROX)-labeled MapMarker1000 molecular weight standards (BioVentures). The raw capillary electrophoresis data was processed using Attagraph software (Attagene).

Row | SMILES | outcome | AC50
1 | Cc1ccc(O)cc1 | inactive | –
2 | CC(O)CN(CCN(CC(C)O)CC(C)O)CC(C)O (stereo not given) | inactive | –
3 | Cc1c(-c2cccnc2)c2ccccc2n1CCCCC(=O)O | – | 5.71 µM (active)
4 | CCCC(=O)OCC | inactive | –
5 | C1N2CN3CN1CN(C2)C3 | inactive | –
6 | Nc1nc2ncc(CNc3ccc(C(=O)N[C@@H](CCC(=O)O)C(=O)O)cc3)nc2c(=O)[nH]1 | inactive | –
7 | CCCCC(CC)COC(=O)c1ccc(C(=O)OCC(CC)CCCC)cc1 (stereo not given) | inactive | –
8 | O=C1CCC(N2C(=O)c3ccccc3C2=O)C(=O)N1 (stereo not given) | inactive | –
9 | CCOc1cccc(-n2cc(C(=O)N3CCN(c4cc(C(=O)O)c5ccccc5c4)CC3)nc2-c2ccc(C)cc2)c1 | – | 28.3 µM (active)
10 | CCCN(C1CCN(C(=O)C2CCNCC2)CC1)[C@@H]1CCc2ccc(OC)cc2C1 | inactive | –
11 | CC[C@H](C)C(=O)O[C@H]1C[C@@H](C)C=C2C=C[C@H](C)[C@H](CC[C@@H]3C[C@@H](O)CC(=O)O3)[C@H]21 | inactive | –
12 | CCCCCCCCO | inactive | –
13 | COc1ccc2sc(C(=O)Nc3nnn[nH]3)c(OC(C)C)c2c1 | – | 12.3 µM (active)
14 | O=C1OC(=O)C2C3C=CC(C3)C12 (stereo not given) | inactive | –
15 | COC(=O)c1c(Cl)c(Cl)c(C(=O)OC)c(Cl)c1Cl | inactive | –
16 | CC1(C)C(=O)N(Br)C(=O)N1Br | inactive | –
17 | Oc1ccc2c(c1)-c1ccccc1C2 | – | 46.4 µM (active)
18 | C1=CCCC=CCCC=CCC1 | inactive | –
19 | CC[C@H]1CC[C@H](NCc2cc3c(cc2OC)[C@H]2C[C@H]2C(=O)N3C)[C@H](c2ccccc2)N1 | – | 75.6 µM (active)
20 | CCCCCCCCCCCCCCCO | inactive | –

Row | SMILES | outcome | AC50
21 | O=P(OC(CCl)CCl)(OC(CCl)CCl)OC(CCl)CCl | inactive | –
22 | Cn1cnc([N+](=O)[O-])c1Sc1ncnc2nc[nH]c12 | inactive | –
23 | CNCc1ccc(NC(=O)c2c[nH]c3c2C(=O)CCC3)cc1 | inactive | –
24 | CCn1nc(Cc2ccccc2)cc1C1CCN(C[C@H]2C[C@H](N(C)[C@@H](C(=O)O)C(C)C)C[C@@H]2c2cccc(F)c2)CC1 | inactive | –
25 | COc1cccc(-c2ccc(/C=C\CN3CCCCCC3)cc2Cl)c1 | inactive | –
26 | CN(C)c1ccc(Cc2ccc(N(C)C)cc2)cc1 | – | 36.7 µM (active)
27 | COc1ccc(-n2nc(C(F)F)cc2-c2ccc(S(C)=O)cc2)cc1 (stereo not given) | inactive | –
28 | COC(=O)CC(=O)OC | inactive | –
29 | Cc1ccc(S(=O)(=O)O)cc1C | inactive | –
30 | CCOC(=O)c1ccc(C2CCC(NC[C@H](O)COc3ccc(O)c(NS(C)(=O)=O)c3)CC2)cc1 (stereo not given in full) | – | 57.5 µM (active)
31 | Clc1nc(Cl)c(Cl)c(Cl)c1Cl | inactive | –
32 | O=C(CCCCCCCCc1cccnc1)N1CCC(C=C(c2ccccc2)c2ccccc2)CC1 | – | 1.07 µM (active)
33 | CCc1cc(SCc2sc(-c3ccc(C(F)(F)F)cc3)nc2CN2CCN(c3ccc(OC)cc3)CC2)ccc1OCC(=O)O | – | 0.0329 µM (active)
34 | O=C(O)c1cc(N=Nc2ccc(S(=O)(=O)Nc3ccccn3)cc2)ccc1O | inactive | –
35 | O=C(NS(=O)(=O)/C=C/c1ccccc1)c1ccc(F)cc1Cl | inactive | –
36 | CCC(C)(C)C(=O)O[C@H]1C[C@@H](C)C=C2C=C[C@H](C)[C@H](CC[C@@H]3C[C@@H](O)CC(=O)O3)[C@H]21 | inactive | –
37 | Cc1ccc(N)cc1O | inactive | –
38 | CC(C)=CCCC(C)CCO (stereo not given) | inactive | –
39 | CC(=O)OCCC(C)C | inactive | –
40 | CC(=O)c1ccc2c(c1)[C@H](NC(=O)c1ccc(F)cc1)[C@@H](O)C(C)(C)O2 | – | 1.87 µM (active)
